# Test results as given in PubChem BioAssay (Tox21).
# “And” between values parts separate entries of the source, which are not always exact repeats. Equal values may be shown once. Results filed as inconclusive are left out. Where a call stands in place of a potency, no number is given. Some structures have more than one record in an assay (separate samples or runs), and their calls can disagree. The source made the active and inactive calls. The call rests on the fitted dose curve; in most records, active means well fitted activation curve with a large enough effect in the repeat runs; inconclusive means weak or mixed curves; inactive means no such curve, though single readings can be large or run the other way.
# Target: Aryl hydrocarbon receptor (Homo sapiens) (UniProt P35869)
# Experiment: qHTS assay to identify small molecule that activate the aryl hydrocarbon receptor (AhR) signaling pathway (AID 743085); further: nearly all actives have a fitted effect of over 15% in size;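 on activation: HG2L7.5c1 human HepG2 liver cells with stably integrated DRE-driven firefly reporter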
# Settings: HepG2 AhR-luc (HG2L7.5c1), luciferase, 24 h; series mostly up to 70.3 µM
# From the text: U.S. Tox21 Program National Center for Advancing Translational Sciences [NCATS] NIH Chemical Genomics Center [NCGC] U.S. Environmental Protection Agency [EPA] National Institutes of Environmental Health Sciences [NIEHS] National Toxicology Program [NTP] U.S. Food and Drug Administration [FDA] Tox21 Assay overview: The Aryl hydrocarbon Receptor (AhR), a member of the family of basic helix-loop-helix transcription factors, is crucial to adaptive responses to environmental changes. AhR mediates cellular responses to environmental pollutants such as aromatic hydrocarbons through induction of phase I and II enzymes but also interacts with other nuclear receptor signaling pathways. A cell based HepG2-AhR-luc assay (HG2L7.5c1 cell line, developed by Dr. Michael S. Denison, University of California at Davis, was used to assess the activation of AhR. HepG2 (human hepatocellular carcinoma) cells were stably transfected with an Ah receptor-responsive firefly luciferase reporter gene plasmid containing 20 dioxin responsive elements and luciferase reporter gene. Increased luciferase activity can be used to identify the compounds that induce AhR activation.
# Tox21 Assay Protocol Summary: 4000 cells in 5 uL/well were dispensed into white wall/solid bottom 1536-well plates using a Multidrop Combi (Thermo Fisher Scientific Inc., Waltham, MA) dispenser. After the assay plates were incubated at 37C for 5 h, 23 nL of compound or DMSO vehicle was transferred to the assay plates by a pintool station (Kalypsys, San Diego, CA). The plates were incubated at 37C for 24 hr. After 1 ul/well of CellTiter-Fluor reagent (Promega, Madison, WI) was added into the assay plates using a Flying Reagent Dispenser (FRD) (Aurora Discovery, CA), the assay plates were incubated at 37C for 30 min. The fluorescence intensity in the plates was measured using a ViewLux plate reader (PerkinElmer, Shelton, CT), followed by the addition of 4 uL of ONE-Glo Luciferase Assay reagent (Promega) using an FRD (Aurora Discovery). After the assay plates were incubated at room temperature for 30 min, luminescence intensity was measured using a ViewLux plate reader (Perkin Elmer).
# Potency means the concentration at half of the fitted maximal effect.
# Aryl hydrocarbon receptor (Homo sapiens), sequence (P35869 whole entry, looked up): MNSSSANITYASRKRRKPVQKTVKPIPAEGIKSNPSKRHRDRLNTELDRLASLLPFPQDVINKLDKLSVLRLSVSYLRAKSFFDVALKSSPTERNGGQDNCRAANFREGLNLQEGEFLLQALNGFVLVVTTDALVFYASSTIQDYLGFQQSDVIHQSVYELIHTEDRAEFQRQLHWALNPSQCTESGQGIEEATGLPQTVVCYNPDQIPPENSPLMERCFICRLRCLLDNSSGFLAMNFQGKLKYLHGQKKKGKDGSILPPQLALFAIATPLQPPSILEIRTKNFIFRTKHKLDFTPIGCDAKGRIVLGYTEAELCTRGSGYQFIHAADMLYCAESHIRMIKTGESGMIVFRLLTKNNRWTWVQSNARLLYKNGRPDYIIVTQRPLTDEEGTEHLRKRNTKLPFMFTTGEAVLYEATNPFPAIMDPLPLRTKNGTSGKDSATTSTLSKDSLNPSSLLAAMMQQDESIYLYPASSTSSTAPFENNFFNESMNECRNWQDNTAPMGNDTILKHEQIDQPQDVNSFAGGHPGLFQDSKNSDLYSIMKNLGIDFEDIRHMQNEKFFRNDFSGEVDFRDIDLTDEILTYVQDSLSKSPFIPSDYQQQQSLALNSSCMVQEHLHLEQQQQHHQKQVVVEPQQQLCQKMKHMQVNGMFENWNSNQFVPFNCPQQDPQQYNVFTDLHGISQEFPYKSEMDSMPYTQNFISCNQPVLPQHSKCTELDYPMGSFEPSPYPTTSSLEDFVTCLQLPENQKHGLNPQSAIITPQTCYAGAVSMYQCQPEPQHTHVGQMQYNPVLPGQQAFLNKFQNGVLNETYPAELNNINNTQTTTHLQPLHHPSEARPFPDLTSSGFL
row,Compound,Potency
1,CN(C)[C@@H]1C(=O)C(C(N)=O)=C(O)[C@@]2(O)C(=O)C3=C(O)c4c(O)cccc4[C@@](C)(O)[C@H]3C[C@@H]12,inactive
2,O=C(NC(=O)c1c(F)cccc1F)Nc1cc(Cl)c(OC(F)(F)C(F)C(F)(F)F)cc1Cl (stereo not given),inactive
3,Clc1cccc(Cl)c1Cl,inactive
4,COCCl,inactive
5,CC(=O)C=C(C)C,inactive
6,NCC(O)c1ccc(O)cc1 (stereo not given),inactive
7,CN=C=S,inactive
8,CCC(C)(CC)c1cc(NC(=O)c2c(OC)cccc2OC)on1,61.3 µM (active)
9,C#CCN(C)[C@H](C)Cc1ccccc1,inactive
10,Cc1ccccc1O,inactive
11,CCNc1nc(NC(C)C)nc(SC)n1,inactive
12,CC1C=[C-]C=C1.[C-]#[O+].[C-]#[O+].[C-]#[O+].[Mn],inactive
13,Clc1ccc(Cl)cc1,inactive
14,Cc1cc(Cl)ccc1O,inactive
15,CCOP(=S)(OCC)Oc1cnc2ccccc2n1,inactive and 10.9 µM (active)
16,CC(C)(Cl)Cl,inactive
17,COC(=O)c1ccccc1C(=O)OC,inactive
18,CC(C)=C[C@@H]1[C@@H](C(=O)OCc2coc(Cc3ccccc3)c2)C1(C)C,inactive
19,CC(C)C#N,inactive
20,O=c1n(Cl)c(=O)n(Cl)c(=O)n1Cl,inactive

row,Compound,Potency
1,CC1OC(C)OC(C)O1 (stereo not given),inactive
2,ClCc1cccnc1,inactive
3,CCNc1nc(NC(C)(C)C)nc(SC)n1,1.52 µM (active)
4,c1ccc2c(c1)Oc1ccccc1O2,inactive
5,O=[N+]([O-])c1ccccc1,inactive
6,CCC12COCN1COC2,inactive
7,O=Cc1cccc(Oc2ccccc2)c1,inactive
8,Cc1ccc(N)cc1N,21.1 µM (active) and 27.3 µM (active)
9,c1ccc(-c2ccccc2)cc1,inactive
10,COC(=O)NS(=O)(=O)c1ccc(N)cc1,inactive
11,CCCN(CCC)c1c([N+](=O)[O-])cc(C(F)(F)F)cc1[N+](=O)[O-],inactive
12,C=CCO,inactive
13,CCC[CH2][Sn]([Cl])([Cl])[Cl],inactive
14,O=C1CCCN1,inactive
15,Oc1ccccc1Cl,inactive
16,O=S(=O)(c1ccc(O)cc1)c1ccc(O)cc1,inactive
17,CC(C)OC(=O)Nc1cccc(Cl)c1,inactive
18,CON(C)C(=O)Nc1ccc(Cl)c(Cl)c1,21.8 µM (active) and 27.3 µM (active)
19,Nc1ccc(Oc2ccc(N)cc2)cc1,11 µM (active)
20,CC(C)N1C(=O)c2ccccc2NS1(=O)=O,inactive
